Each structure is given as a SMILES string. About 4,000 (1.1%) of roughly 380,000 compounds were called active. Inconclusive results (about 3%) are left out. The call rests on the fitted dose curve; in most records, active means well fitted activation curve with a large enough effect; inconclusive means small, poorly fitted or top-dose-only effect; inactive means no such curve, though single readings can be large or run the other way. The list comes from a sample in which actives are over-represented; it also holds similar structures and randomly drawn compounds. Where a call stands in place of a potency, no number is given.
Potency means the concentration at half of the fitted maximal effect.

The experiment is described as follows: qHTS Assay to Identify Small Molecule Activators of BRCA1 Expression. Further: nearly all actives have a fitted effect of over 80% in size. The following applies: MCF7-BRCA1-FFLuc reporter, luminescence, 48 h; series mostly up to 46.1 µM. A digest of the protocol:
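Luminescence from a BRCA1-driven firefly luciferase in MCF7 cells was the read-out, taken 15 min after substrate addition following 48 h compound exposure at 37 °C. Data were normalized to a 10 microM genistein control and DMSO vehicle.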
Background: qHTS replaces the single test concentration by a dilution series.
Turning to `Cc1ccc(-n2c(=O)c3cccnc3n2CC(=O)NCc2ccc(F)cc2)cc1C`, the Potency result was “inactive”.
With `Oc1ccc(Cl)cc1C1C=C(c2ccc3c(c2)OCO3)NC(c2c(F)cccc2Cl)N1` (stereo unspecified), the Potency result is “inactive”.
`O=C(O)c1cccnc1NC1CCCC1`: the Potency entry was “inactive”.
Turning to `O=C(NCCc1cccc(F)c1)C1CCCN(c2nc3ccccc3s2)C1` (stereo unspecified), the Potency entry was “inactive”.
For `O=C(NCC1CCCO1)c1cc2c(s1)CCCC2` (stereo unspecified) the value was 5.62 µM (active); for `COC(=O)c1ccc(/C=C/c2c(-c3ccc(OC)cc3)sc3ccccc23)cc1`, “inactive”.
For `CCn1c2ccc(F)cc2c2nnc(SCCN3CCOCC3)nc21`, the Potency entry is “inactive”.
For the compound `Nc1ncnc2nnsc12`, the Potency entry is “inactive”.
For `COCc1nc2ccccc2n1Cc1ccccc1Br` the value was “inactive”; for `O=C(NC(=S)Nc1ccc(Cl)cc1Cl)C1CC1`, 3.16 µM (active).
In the case of `COc1ccc(CCNc2nc(-c3ccc(F)cc3)cc(C(F)(F)F)n2)cc1OC`, the Potency result is “inactive”.
Take `COc1cccc(C(=O)NCC(=O)OCc2cc(=O)n3ccsc3n2)c1`: the Potency result is “inactive”.
Turning to `CCOC(=O)c1ccc(NC(=O)c2csc3c2CCCCC3)cc1`, the Potency entry was “inactive”.
For `Cc1ccc(-c2nnc(SCc3ccccc3C)o2)cc1` the value was 11.2 µM (active); for `O=C(Nc1ccccc1C(F)(F)F)c1nc(S(=O)(=O)Cc2ccccc2F)ncc1Cl`, “inactive”.
On to `CCc1ccccc1NC(=O)c1cc(-c2ccc3c(c2)OCO3)on1`, for which the Potency entry is “inactive”.
For `COc1ccc(CNC(=O)c2cc3c(s2)-c2ccccc2OC3)cc1`, the Potency result was “inactive”.
Consider `CC(=O)c1ccc(NC(=O)CCc2nc(-c3ccc(C)cc3)no2)cc1`, for which the Potency result was “inactive”.
Consider `O=C(Nc1ccc(Br)cc1)c1ccc(Br)c(S(=O)(=O)NCc2ccccc2)c1`, for which the Potency entry is “inactive”.
For the compound `COc1ccc(-n2cnc3cc(NCc4ccco4)ccc32)cc1`, the Potency is 8.91 µM (active).
For the compound `CCCCNC(=O)CSc1nccn1Cc1ccccc1`, the Potency entry is “inactive”.
`COc1ccc(-n2c(SCC(N)=O)nc3c(oc4ccccc43)c2=O)cc1`: the Potency result was “inactive”.
On to `CC(C)c1ccc(NC(=S)NC2CC3C=CC2C3)cc1` (stereo unspecified), for which the Potency was 4.47 µM (active).
Under `Cc1cccc(NC(=O)N2CCN(C)c3ncccc32)c1C` stands “inactive”; under `Cc1ccc(Cc2nc3ccccc3nc2SCC(=O)Nc2cccc(C(F)(F)F)c2)cc1`, “inactive”.
On to `COc1ccccc1-c1c(C)nn2c(C)c(C(C)=O)cnc12`, for which the Potency result is “inactive”.
Consider `CCCCNC(=O)Cn1c(SCc2cccc(Cl)c2)nc2ccncc21`, for which the Potency result is “inactive”.
On to `COc1ccc(-c2nn3c(=O)cc(CN4CCN(C(=O)c5ccc(OC)c(OC)c5)CC4)nc3s2)cc1`, for which the Potency entry was “inactive”.
As for `CCN(CC)/[N+]([O-])=N/OCOC(=O)Cc1c(C)n(C(=O)c2ccc(Cl)cc2)c2ccc(OC)cc12`, the Potency entry was “inactive”.
For the compound `COC(=O)c1ccc(CSc2nncn2C)cc1`, the Potency is 10 µM (active).
For the compound `CCC(=O)N1N=C(c2ccc(OC)cc2)CC1c1cn(-c2ccccc2)nc1-c1cccs1` (stereo unspecified), the Potency result is “inactive”.
As for `CCC(CC)NC(=O)CSc1nnc(-c2c[nH]c3ccccc23)o1`, the Potency entry is “inactive”.
Regarding `COc1cc2nc(SCc3ccc(F)cc3)n3nc(CCn4c(C)nc5ccccc54)nc3c2cc1OC`, the Potency entry is “inactive”.
For `COc1ccccc1CNc1nccn(-c2ccc(F)cc2)c1=O` the value was “inactive”.
Turning to `Cc1cc(Cl)ccc1NC(=O)Cc1ccc(NC(=O)N2CCCCc3ccccc32)cc1`, the Potency result is “inactive”.
Take `COc1ccc2nc(N3CCN(C(=O)c4ccc([N+](=O)[O-])o4)CC3)sc2c1`: the Potency result is “inactive”.
For `Cc1c(C(=O)NCCCc2ccccc2)cccc1[N+](=O)[O-]`, the Potency result is “inactive”.
In the case of `Cc1cccc(OCC(=O)OCC(=O)Nc2ccc(Cl)cn2)c1`, the Potency entry is “inactive”.
Regarding `CCn1cc(C(=O)N(C)Cc2ccccc2)c(=O)c2cc(S(=O)(=O)N3CCCCCC3)ccc21`, the Potency entry was “inactive”.
Regarding `Cc1cccc(NC(=O)COC(=O)c2ccccc2OCc2cccc(Br)c2)c1`, the Potency result was “inactive”.
For `COc1cc(OC)cc(C(=O)Nc2c(C(=O)Nc3ccc(F)cc3)oc3ccccc23)c1` the value was “inactive”; for `COc1cc2[nH]c(O)c(C=O)c2cc1OC`, “inactive”; for `O=C(NCCCc1ccccc1)c1cc(COc2c(F)cccc2F)on1`, 12.6 µM (active).
For `Cc1c2cnn(-c3ccccc3)c(=O)c2c(C)n1C(C)C(=O)Nc1ccc(Br)cc1F` (stereo unspecified) the value was “inactive”; for `COc1cc2nc(N3CCCN(C)CC3)nc(NC3CC3)c2cc1OC`, “inactive”; for `CC(Oc1ccc(Cl)cc1)C(=O)OCC(=O)Nc1ncc(Cl)cc1Cl` (stereo unspecified), “inactive”.
With `O=C(N/N=C/c1cccc([N+](=O)[O-])c1)C1CC(=O)N(c2ccc(Br)cc2)C1` (stereo unspecified), the Potency entry is “inactive”.
For `Cc1cccc(C(=O)OC(C)CN2CCCC2)c1` (stereo unspecified), the Potency entry was “inactive”.
In the case of `O=C(O)CCC(=O)Nc1ccc(N2CCOCC2)cc1`, the Potency result was “inactive”.
For `CC(C)c1ccc(NC(=O)Cn2ncc3ccccc32)cc1`, the Potency was 10 µM (active).
On to `Cc1ccccc1C(=O)Nc1cc(C)c(O)c(-c2nc3ccccc3o2)c1`, for which the Potency result is “inactive”.
For `O=C(c1cccc(Cl)c1)N1CCN(CCc2ccncc2)CC1` the value was “inactive”; for `Cc1ccc2c(c1)-c1c(cnn1CC(=O)Nc1ccccc1C#N)CO2`, “inactive”.
Under `CCCN(CCC)C(=O)C(Cc1ccccc1)NS(=O)(=O)c1ccc2c(c1)c(=O)n(C)c(=O)n2C` (stereo unspecified) stands “inactive”; under `CCOc1ccc(NC(=O)Cn2c(C)ccc(C#N)c2=O)cc1`, “inactive”; under `COC(=O)c1ccc(Cn2c(SCC(=O)N(C)c3ccccc3)nc3ccccc32)cc1`, “inactive”.
Under `CC(C)Cc1cc(C(=O)NCCc2ccccc2)no1` stands 5.01 µM (active); under `CCN(CC)CCNC(=O)c1cc2c(=O)oc3ccc(C)cc3c2s1`, “inactive”; under `CCOc1ccc(OCC)c(NC(=O)CN(c2ccc(C)cc2)S(=O)(=O)c2c(C)n[nH]c2C)c1`, “inactive”.
Take `O=C(O)/C=C/C(=O)NNc1ccc([N+](=O)[O-])cc1`: the Potency result was “inactive”.
For `O=C(c1cnn2ccccc12)N1CCc2ccccc21` the value was 3.16 µM (active).
On to `COc1cc(SC)ccc1C(=O)NCCOc1ccccc1Cl`, for which the Potency is 7.94 µM (active).
Regarding `CN(C(=O)CSc1nnc(-c2c[nH]c3ccccc23)o1)C1CCS(=O)(=O)C1` (stereo unspecified), the Potency result is “inactive”.
For `CCc1c(O)nc(SCC(=O)N2CCCCC2)n(-c2ccccc2C)c1=O` the value was “inactive”; for `C=C1C=C(C)n2ncc(C(=O)Nc3ccccc3O)c2N1`, “inactive”.
On to `CSc1cccc(NC(=O)CN2C(=O)CCc3cc(S(=O)(=O)N4CCCCC4)ccc32)c1`, for which the Potency result is “inactive”.
Turning to `CCCCCn1c(=O)[nH]c2cc(C(=O)NCCN(C)CCCC)ccc2c1=O`, the Potency entry was “inactive”.
As to `CSc1ccc(/C=C/C(=O)NC23CC4CC(CC(C4)C2)C3)cc1`, the Potency was 11.2 µM (active).
`COc1ccc2oc(-c3ccc(C)c(NC(=O)c4sc5ccccc5c4Cl)c3)nc2c1`: the Potency result is “inactive”.
With `Cc1cccc(-c2noc(CCC(=O)NC3CCCC3)n2)c1`, the Potency entry is “inactive”.
Regarding `Cc1ccc(NC(=O)Nc2ccccc2)c(Br)c1`, the Potency is 1.58 µM (active).
In the case of `Cc1ccc(C=O)cc1Cl`, the Potency entry is “inactive”.
With `O=C(CSc1nc(=O)n(Cc2cccnc2)c2c1CCC2)Nc1ccc(F)cc1F`, the Potency result is “inactive”.
For `CCc1ccccc1NS(=O)(=O)c1ccc2nc(-c3ccccc3)[nH]c2c1` the value was “inactive”; for `CC(C)CNC(=S)NC(=O)c1ccc(Cl)cc1`, 10 µM (active); for `Cc1cc(C)cc(NC(=O)CSc2ccccc2)c1`, “inactive”.
For `COc1cc(OC)c(N(C)C(=O)c2cc3c(=O)oc4ccccc4c3s2)cc1Cl`, the Potency entry was “inactive”.
As to `COc1ccc(/C=C/c2ccnc3ccccc23)cc1OC`, the Potency entry is “inactive”.
In the case of `CN(c1ccccc1)S(=O)(=O)c1ccc(C(=O)NCCc2ccccc2)cc1`, the Potency result is “inactive”.
For the compound `Cc1ccc(NC(=O)C(c2ccccc2)N2CCN(C(=O)c3ccco3)CC2)cc1` (stereo unspecified), the Potency entry is “inactive”.
Under `O=C(NCCOc1ccccc1Cl)C(=O)Nc1ccccc1` stands “inactive”; under `Cn1c(CCN2CCCCCC2)nc2cc(NC(=O)Nc3ccccc3)ccc21`, 7.94 µM (active).
In the case of `CCc1nnc(NC(=O)[C@@H](NC(=O)c2cccc(C)c2)C(C)C)s1`, the Potency result is “inactive”.
Regarding `CCOC(=O)N1CCN(S(=O)(=O)c2ccc(C(=O)Nc3ccc(F)cc3F)cc2)CC1`, the Potency result is “inactive”.
As to `Cc1ccc(CSc2nnc(-c3cnccn3)n2C)cc1`, the Potency entry was “inactive”.
As to `CCc1c(C)sc(NC(=O)c2cccs2)c1C(N)=O`, the Potency is 3.55 µM (active).
As to `COc1cccc(NC(=O)COc2cccnc2[N+](=O)[O-])c1`, the Potency result is “inactive”.
For `O=C(NCCc1ccccc1)Oc1ccc(Cl)cc1` the value was 12.6 µM (active); for `COc1cccc(CNC(=O)CN2C(=O)CCc3cc(S(=O)(=O)N4CCOCC4)ccc32)c1`, “inactive”; for `O=C(c1[nH]ncc1-c1ccc(Cl)cc1)C1CO1` (stereo unspecified), “inactive”.
On to `Cc1nc(NC(=O)C2CCCCC2)sc1C`, for which the Potency was 12.6 µM (active).
For `O=[N+]([O-])c1c(NCCO)cc(Sc2nc3ccccc3s2)c2nonc12`, the Potency result was “inactive”.
With `C=CCn1c(SCc2nnc(-c3ccccc3)o2)nnc1C(O)c1ccccc1` (stereo unspecified), the Potency result was “inactive”.
In the case of `C[N+]1(CC(=O)c2cccs2)CCOCC1`, the Potency entry is “inactive”.
As to `Cc1ccccc1NC(=O)Cn1c(=O)n(CCc2ccccc2)c(=O)c2ccccc21`, the Potency entry is “inactive”.
Under `COc1ccc2c(c1)c(=O)c(C(=O)c1ccccc1)cn2CC(=O)Nc1ccc2c(c1)OCCO2` stands “inactive”.
As to `CCC(C(=O)Nc1cc(OC)ccc1OC)n1c(=O)c(C(F)(F)F)nc2ccccc21` (stereo unspecified), the Potency entry is “inactive”.
For the compound `CC(=O)Nc1cccc(NC(=O)CSc2nccn2Cc2ccc(F)cc2)c1`, the Potency entry was “inactive”.
On to `CCCCOC(=O)Nc1nccs1`, for which the Potency result is “inactive”.
For `CN(C(=N)N)c1ccc(/C=C2\C=Cc3ccccc32)cc1`, the Potency entry is “inactive”.
Turning to `c1ccc(-c2c[nH]c(-c3ccccc3)c2)cc1`, the Potency entry is “inactive”.
Under `S=C(Nc1cccc(Cl)c1)Nc1ccc2c(c1)OCCO2` stands 11.2 µM (active); under `Cc1cc(NC(=O)COC(=O)/C=C/c2ccc(C)o2)no1`, “inactive”.
For `COc1ccc(CN2C(=O)C(NC(=O)c3cccc(C)c3)(C(F)(F)F)N=C2c2ccccc2)cc1` (stereo unspecified) the value was “inactive”; for `O=c1cc(COc2cccc(C(F)(F)F)c2)nc2sc3c(n12)CCCC3`, “inactive”; for `O=c1c(-c2ccccc2)coc2cc(O)ccc12`, 12.6 µM (active).

The record behind these values is PubChem BioAssay AID624202 (National Center for Advancing Translational Sciences (NCATS), 2012).
